# Results as given in article PMC4336329 (PLoS ONE, 2015).
# The campaign covered roughly 310,000 compounds. About 14,000 (4.5%) showed an effect of 50% or more. The effect is printed as a negative number. This excerpt belongs to a sample that is enriched for strong results.
# Biological target: human ether-à-go-go-related gene (hERG) potassium channel (human, UniProt Q12809)
# Assay: primary screen, population patch clamp on CHO cells stably expressing hERG; higher = less effect of the substance
# 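Further: peak tail current of the secondary pulse compared with the same well before compound.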
# human ether-à-go-go-related gene (hERG) potassium channel, sequence (Q12809 whole entry, looked up): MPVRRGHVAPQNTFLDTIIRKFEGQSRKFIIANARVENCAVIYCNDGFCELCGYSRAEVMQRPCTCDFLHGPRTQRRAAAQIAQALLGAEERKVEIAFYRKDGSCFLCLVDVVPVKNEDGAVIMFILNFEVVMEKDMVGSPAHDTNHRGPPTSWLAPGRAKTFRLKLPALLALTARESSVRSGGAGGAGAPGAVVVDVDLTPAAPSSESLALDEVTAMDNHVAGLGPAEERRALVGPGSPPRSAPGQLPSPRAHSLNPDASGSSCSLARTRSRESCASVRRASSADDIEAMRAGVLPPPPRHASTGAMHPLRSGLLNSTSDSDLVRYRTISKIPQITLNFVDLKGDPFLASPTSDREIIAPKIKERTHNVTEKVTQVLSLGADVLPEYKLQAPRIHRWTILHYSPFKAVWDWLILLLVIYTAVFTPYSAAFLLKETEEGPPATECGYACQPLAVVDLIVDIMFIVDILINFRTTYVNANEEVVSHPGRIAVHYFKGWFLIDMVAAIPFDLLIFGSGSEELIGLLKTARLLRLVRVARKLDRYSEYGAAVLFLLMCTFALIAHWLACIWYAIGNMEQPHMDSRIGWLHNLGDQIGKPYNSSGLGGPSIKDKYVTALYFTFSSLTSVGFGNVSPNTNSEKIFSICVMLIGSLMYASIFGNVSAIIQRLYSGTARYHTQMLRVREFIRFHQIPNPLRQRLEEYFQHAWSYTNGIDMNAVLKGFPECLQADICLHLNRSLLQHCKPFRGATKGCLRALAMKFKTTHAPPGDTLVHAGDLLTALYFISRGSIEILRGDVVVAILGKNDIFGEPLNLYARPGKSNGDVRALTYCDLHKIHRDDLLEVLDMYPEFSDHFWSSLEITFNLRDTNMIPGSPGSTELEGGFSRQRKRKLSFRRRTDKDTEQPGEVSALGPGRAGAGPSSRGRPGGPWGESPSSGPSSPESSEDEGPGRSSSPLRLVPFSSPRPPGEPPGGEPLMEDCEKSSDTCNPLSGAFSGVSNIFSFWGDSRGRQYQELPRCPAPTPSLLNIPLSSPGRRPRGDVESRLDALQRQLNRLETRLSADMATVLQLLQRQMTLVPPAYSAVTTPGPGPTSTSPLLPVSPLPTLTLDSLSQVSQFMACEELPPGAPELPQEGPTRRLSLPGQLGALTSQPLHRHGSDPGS
row,Structure (SMILES),"hERG current change (%, negative = inhibition) at 10uM [%]"
1,Cc1sc(NC(=O)c2ccco2)c(C(c2cccnc2)N2CCN(C)CC2)c1C (centres unmarked),-32.7
2,Cn1ccnc1SCc1ccc([N+](=O)[O-])cc1,-2.75
3,N#Cc1ccccc1NCC(=O)N1CCN(S(=O)(=O)c2ccccc2)CC1,-1.49
4,CC(C)(C)n1cnc2cc(NC(=O)c3ccc(Cl)cc3)ccc21,-59.1
5,CC(=O)N1CCN(C(=O)c2cc(-c3ccc(C)o3)nc3ccccc23)CC1,-10.1
6,O=C(Nc1ncccc1O)c1cccc(S(=O)(=O)NCc2ccccc2)c1,-20.3
7,NS(=O)(=O)c1ccc2nc(NC(=O)Nc3ccc(F)cc3)sc2c1,6.61
8,O=C(NCc1ccc2c(c1)OCO2)C(=O)NCC(c1ccco1)N1CCN(c2ccccc2)CC1 (centres unmarked),16
9,Cn1c(=O)[nH]c(=O)c2c1nc(CN1CCN(c3cccc(Cl)c3)CC1)n2CCc1ccccc1,-21.8
10,COc1ccc(C)cc1NC(=O)Nc1ccc(C(=O)N2CCCC2)cc1,-23
11,Cc1ccc(C(=O)N2CCN(S(=O)(=O)c3ccc(C)cc3)CC2)cc1,-20.1
12,O=C(CN1CCC(n2nnc3cc(F)ccc32)CC1)Nc1ccc2c(c1)CCC2,-21.3
13,COc1ccc(-n2c(C)cc(C(=O)CN3CCCCC3)c2C)cc1,1.6
14,CCCCNC(=O)c1ccc2c(c1)N(CC)C(=O)CS2,-2.74
15,O=C(CCCc1ccccc1)NCCCc1ccccc1,-10.9
16,Cc1cc(C)c(OCCN2CC(C)OC(C)C2)c(Br)c1.O=C(O)C(=O)O (centres unmarked),-17.5
17,CCCN1C2CCCC1CC(NC(=O)NC1CCCCC1)C2 (centres unmarked),-12.4
18,CCCC(C)NC(=O)c1cc(S(=O)(=O)N2CCCCCC2)ccc1OC (centres unmarked),-54.4
19,CCN(CC(=O)NCc1ccc(F)cc1)CC(O)COCc1cccc(OC)c1 (centres unmarked),-60.6
20,CN1CCc2nc(SCC(=O)Nc3ccc(OC(F)(F)F)cc3)c(C#N)c(-c3cccs3)c2C1,-12.8
21,CCOc1ccc(N(CC(=O)NCc2ccc(C)cc2)S(=O)(=O)c2c(C)[nH]c(=O)[nH]c2=O)cc1,6.73

row,Structure (SMILES),"hERG current change (%, negative = inhibition) at 10uM [%]"
1,CCO[C@@H]1OC(C(=O)NCc2ccccc2)=C[C@H](c2ccccc2)[C@H]1CCCO,-18.7
2,Cc1cc(C)c(S(=O)(=O)c2ccccc2Cl)c(=O)[nH]1,10.7
3,O=C(O)Cc1ccc(C(=O)c2cccs2)s1,11.8
4,CC(NCc1ccc([N+](=O)[O-])cc1)C1COc2ccccc2O1.O=C(O)C(=O)O (centres unmarked),-66.2
5,COc1ccc2nc(/C=N/NC(=O)CCCCCNC(=O)OC(C)(C)C)ccc2c1,-0.0758
6,Clc1cc(Br)ccc1OCCOCCN1CCCC1.O=C(O)C(=O)O,-57.1
7,COc1cccc(OCC(O)CN2CCC(C)CC2)c1.Cl (centres unmarked),-12.3
8,O=C(NNC1=Nc2cccc3cccc1c23)c1ccc(Br)cc1,4.78
9,COc1cccc(-c2cc(C(F)(F)F)nc(NCc3ccco3)n2)c1,18.8
10,N#Cc1ccc(OCC(O)CN2CCN(CC(O)COc3ccc(C#N)cc3)CC2)cc1 (centres unmarked),-86.1
11,COc1ccc(CCCc2nnc(SCC(=O)Nc3cc(C)ccc3C)o2)cc1,0.676
12,O=C(CN1CCN(Cc2ccccc2Cl)C1=O)NCc1cccnc1,-1.97
13,CN(C)S(=O)(=O)N1CCC(CO)(CCc2ccccc2)CC1,-8.86
14,COc1ccc(CNC(=O)C[C@H]2C(=O)N(Cc3ccccc3)C[C@@H]2Cc2ccccc2)cc1,2.76
15,FC(F)(F)c1cccc(Nc2nc(N3CCCC3)nc(N3CCCC3)n2)c1,23.7
16,Cc1cccc(NC(=O)CN2CCN(C(=O)COc3cccc(Br)c3)CC2)c1C,-70.4
17,O=c1[nH]c2ccc(S(=O)(=O)N3CCN(C4CCCCC4)CC3)cc2[nH]c1=O,0.776
18,CCOc1cc(N2CCOCC2)c(OCC)cc1NC(=O)CSc1ccccc1C(=O)O,5.72
19,N#Cc1ccc(S(=O)(=O)N2CCN(Cc3cccs3)CC2)cc1,-61.2
20,CCOc1ccc(N2CC(C(=O)N3CCN(C(=O)c4ccco4)CC3)CC2=O)cc1 (centres unmarked),-63.4
21,COc1ccc(NC(=O)c2ccccc2NC(=O)CN2CCCCCC2)cc1,8.82

row,Structure (SMILES),"hERG current change (%, negative = inhibition) at 10uM [%]"
1,c1ccc2c(c1)CC(CN1CCNCC1)O2 (centres unmarked),-52.3
2,Cc1c(CCC(=O)O)c(=O)oc2cc3occ(-c4ccccc4)c3cc12,-27.8
3,Brc1ccc(-n2cc(-c3ccccc3)c3c(NN4CCOCC4)ncnc32)cc1,-15.7
4,Cc1c(C(=O)N2CCN(c3ccccc3F)CC2)sc2nc(-c3ccccc3)cn12,-14.1
5,O=c1cc(CO)oc(C(Nc2ccccn2)c2ccccc2F)c1O (centres unmarked),17.5
6,Cc1onc(-c2ccccc2)c1C(=O)OCC(=O)NC(=O)c1ccccc1,-31.1
7,O=C(NCc1ccco1)Nc1ccc2snnc2c1,2.51
8,O=c1[nH]c(C2CCN(S(=O)(=O)c3ccc(F)cc3)CC2)nc2c1nnn2Cc1ccc2c(c1)OCCO2,11.1
9,COCC(=O)N1CCC(Oc2ccc(C(=O)N3CCCCCC3)cc2)CC1,12.1
10,O=C(/C=C/c1ccccc1[N+](=O)[O-])OCC(=O)N1CCCC1,12
11,Cc1ccc(OCC(=O)N2CCN(C(=O)c3cccc(F)c3)CC2)cc1,-13.3
12,Cc1nc2sccn2c(=O)c1CCN1CCC(=C(c2ccc(F)cc2)c2ccc(F)cc2)CC1,-78.6
13,CC(=O)NS(=O)(=O)c1ccc(NC(=O)c2ccc(NC(=O)c3cccs3)cc2)cc1,2.48
14,O=C1C=C(Nc2cccc(Cl)c2)CC(c2ccco2)C1 (centres unmarked),-4.15
15,CC1(C)C(=O)Nc2ccccc2N1C(=O)COC(=O)Cc1c(F)cccc1Cl,-50.1
16,CCn1c(SCC(=O)NNC(=O)c2ccccc2)nnc1-c1ccncc1,-5.25
17,CCOc1ccc(NC(=O)CN(C)C(=O)c2cc([N+](=O)[O-])ccc2N2CCCCC2)cc1OCC,-43.9
18,CCOc1ccc(C(=O)OC2CC3CCC(C2)N3C)cc1.Cl (centres unmarked),-30
19,COc1ccc(C(=O)Cc2ccc(OC)c(OC)c2)c(OC)c1,-0.547
20,Cc1ccccc1CC(=O)N1CCCC(CNC(=O)c2ccc(F)cc2)C1 (centres unmarked),-2
21,O=C(O)C(=O)O.O=C(c1ccccc1)c1ccc(OCCCN2CCCCC2)cc1,-66.4

row,Structure (SMILES),"hERG current change (%, negative = inhibition) at 10uM [%]"
1,O=C(CCN1CCN(S(=O)(=O)c2ccc(Cl)cc2)CC1)Nc1ccccc1F,-6.18
2,O=C1C=C(Nc2ccc(Cl)cc2)CC(c2ccco2)C1 (centres unmarked),-1.85
3,N#Cc1ccc(NC(=O)CN2CCCCCC2)cc1Cl,-21.3
4,Cc1ccc(-n2cccn2)c(CN2CCCC(CNC(=O)c3ccc(F)cc3)C2)c1 (centres unmarked),-75.5
5,S=C(NCc1ccc2c(c1)OCO2)NC1CCN(Cc2ccccc2)CC1,20.6
6,O=C(Cn1ncc2c3ccccc3n(Cc3ccc(Cl)cc3)c2c1=O)NCCCN1CCCC1=O,-34.5
7,O=C(CSc1nnc2ccccn12)NCc1ccco1,22.3
8,COCCCn1c(=O)c2sccc2n2c(CCCC(=O)NCc3ccccc3OC)nnc12,-19.9
9,CCCCOc1ccc(C(=O)NCC(=O)NC(C)CCc2ccccc2)cc1 (centres unmarked),-4.99
10,Cc1ccc(NC(=O)c2ccc(N3CCCC3=O)cc2)cc1S(=O)(=O)N1CCCCC1,-3.33
11,CCOC(=O)c1c(NC(=O)CSc2nnc3c(n2)[nH]c2ccccc23)sc2c1CCN(C)C2,-6.08
12,CN(Cc1ccccc1Br)C(=O)CN1C(=O)NC2(CCCCCC2)C1=O,-11.1
13,Cc1cc(C)n(-c2cc(N3CCN(C(=O)c4ccc(C(C)(C)C)cc4)CC3)ccc2[N+](=O)[O-])n1,-34.4
14,Cc1sc2nc(CN3CCCCC3)nc(N3CCN(C(=O)c4ccco4)CC3)c2c1C,-75
15,Cc1ccc(C(=O)NC(C)c2ccc(-n3ccnc3)cc2)c(C)c1 (centres unmarked),-57.4
16,CC(C)(C)NC(=O)/C=C/c1cccc(C(F)(F)F)c1,-8.66
17,CCN(CC(=O)NCc1ccc(F)cc1)C(=O)c1ccc(C(=O)c2ccccc2)cc1,-42.3
18,O=C(N/N=C/c1cccc([N+](=O)[O-])c1O)C(O)(c1ccccc1)c1ccccc1,8.16
19,CCOc1cccc2cc(C(=O)N3CCc4ccccc43)c(=O)oc12,-2.43
20,O=C(NCCc1cccc(F)c1)/C(=C/c1cccnc1)NC(=O)c1ccccc1,-36.4
